Shown are actives, neighbours in structure and some others; about 19% of the full set was active somewhere.
TDP1 cell CPT: qHTS for Inhibitors of human tyrosyl-DNA phosphodiesterase 1 (TDP1): qHTS in cells in presence of CPT; chicken DT40 Tdp1-/-;hTDP1 cells + 20 nM CPT, ATP luminescence, 48 h; Potency, µM (series often up to 46.2 µM), usual class: inhibitors; 420,000 compounds, 12% hits; AID 686979, 2013; further: nearly all actives have a fitted effect of over 55% in size
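Chicken DT40 Tdp1-/- cells stably complemented with human TDP1 were seeded at 400 cells/well in medium containing 20 nM camptothecin, exposed to pin-transferred compounds, and grown at 37 °C for at least 48 hr. Viability was read as ATP luminescence.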
TDP1 cell noCPT: qHTS for Inhibitors of human tyrosyl-DNA phosphodiesterase 1 (TDP1): qHTS in cells in absence of CPT. DT40 Tdp1-/- hTDP1 cells, no CPT, ATP luminescence, 48 h. 420,000 compounds, 15% hits. AID 686978, 2013. Potency, µM (doses to about 46.2 µM), usual class: inhibitors; further: nearly all actives have a fitted effect of over 55% in size
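Growth kinetics read by CellTiter-Glo luminescence after ≥48 hr at 37 °C. Cells: DT40 Tdp1-/- stably carrying human TDP1, 400 per well, compound exposure in the absence of CPT (DMSO vehicle).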
KB-3-1 tox: qHTS assay for MDR1-selective chemotherapeutics: Primary screen using the parental adenocarcinoma cell KB-3-1. Potency, µM (series often up to 46.1 µM), most hits filed as cytotoxic. 400,000 compounds, 1.4% hits. AID 1347075, 2019. KB-3-1 viability, CellTiter-Glo ATP luminescence, 72 h; further: nearly all actives have a fitted effect of over 60% in size
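Parental KB-3-1 viability, qHTS format: 72 h compound exposure, 37 °C; CellTiter-Glo; media-only wells and DMSO plates as controls; concentration-effect fits on corrected data.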
KB-V1 cytotox: qHTS assay for MDR1-selective chemotherapeutics: Primary screen using the drug-selected MDR subline cells KB-V1. KB-V1 MDR cells viability, CellTiter-Glo, 72 h. Potency, µM (titrated, usually from 46.1 µM), actives largely listed as cytotoxic. 400,000 compounds, 3.4% hits; further: nearly all actives have a fitted effect of over 60% in size
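Potencies derive from concentration-effect curves fitted to normalized luminescence (CellTiter-Glo) of KB-V1 cells treated for 72 h at 37 degrees C in phenol-red-free DMEM containing 10% FBS.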
HT1080 IDH1KD tx: qHTS for induction of synthetic lethality in tumor cells producing 2HG: qHTS for the HT-1080-IDH1KD cell line; HT-1080 IDH1 knockdown viability, ATP luminescence, 48 h; Potency, µM (top dose mostly 46.1 µM), most hits filed as cytotoxic; 360,000 compounds, 2% hits
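IDH1KD HT-1080 cells, 750/well, RPMI + 5% FBS; compound pinned after 2 h settling; 48 h, 37 °C; CellTiter-Glo luminescence; % activity normalised to DMSO and no-cell wells; curves fitted, classed by r2 and efficacy.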
HT1080NT lethal: qHTS for induction of synthetic lethality in tumor cells producing 2HG: qHTS for the HT-1080-NT fibrosarcoma cell line. HT-1080-NT fibrosarcoma viability, CellTiter-Glo ATP luminescence, 48 h. Potency, µM (titrated, usually from 46.1 µM), actives largely listed as cytotoxic. 360,000 compounds, 1.6% hits;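 further: NT is the 2HG producing partner of a matched IDH1 knockdown line; nearly all actives have a fitted effect of over 55% in size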
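Read-out is CellTiter-Glo luminescence after 10 minutes at room temperature, following 48 hours' compound treatment of HT-1080-NT cells (750 cells/well, RPMI, 5% FBS, 37 degrees C).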
A number is an active result; n = inactive; u = inconclusive; x = no result given; [ ] = dose if it differs, or a comment. The call rests on the fitted dose curve; in most records, active means well fitted curve in the direction sought with a large enough effect; inconclusive means small, poorly fitted or top-dose-only effect, or another doubt; inactive means no such curve, though single readings can be large; an effect the other way counts as inactive or inconclusive.

SMILES | TDP1 cell CPT | TDP1 cell noCPT | KB-3-1 tox | KB-V1 cytotox | HT1080 IDH1KD tx | HT1080NT lethal
O=C(CN(CCc1c[nH]c2ccccc12)S(=O)(=O)c1ccccc1)N1CCCCCC1 | u | u | n | n | x | x
C#CCOc1c(Br)cc(C2C(C(=O)OC)=C(C)NC3=C2C(=O)c2ccccc23)cc1OCC (stereo not given) | u | 5.8µM | 4.6µM | u | x | x
CCOc1ccccc1C(=O)NCC(=O)NNC(=O)CN(C)S(=O)(=O)c1ccc(Cl)cc1 | 21µM | 12µM | n | n | n | u
CCCC(O)(CCC)C(=O)NN(C(=O)CCl)c1ccccc1 | 12µM | 10µM | n | n | u | u
COCCCNC(=O)c1ccc2sc(C3=C[C@@H](O)[C@@H](O)[C@@H](CO)O3)nc2c1 | n | n | n | n | n | u
Cc1nnc(NC(=O)C2CCN(S(=O)(=O)c3cc([N+](=O)[O-])ccc3Cl)CC2)o1 | n | n | n | n | n | n
O=C(CO)[C@@H](O)[C@H](O)[C@@H](O)C(=O)O | n | n | x | x | x | x
O=S(=O)(Nc1ccc(-c2ccc(N3CCCC3)nn2)cc1)c1ccc(Br)cc1 | u | u | n | n | x | x
COc1ccc([N+](=O)[O-])cc1NC(=O)C(C)OC(=O)c1cccnc1 (stereo not given) | n | n | n | u | n | n
CCc1ccc(C(O)c2ncc(-c3cccc(C)c3)[nH]2)cc1 (stereo not given) | u | u | n | n | n | u
O=C(O)c1ccc(N2CCCCCC2)c(N2C(=O)c3ccccc3C2=O)c1 | n | n | n | n | n | n
O=C(Nc1ccc2c(c1)OCCO2)c1ccc(Br)cc1 | u | u | n | u | n | u
COc1ccc(NC(=O)c2c(C)oc3ccc(O)c(CN4CCCC(C)C4)c23)cc1 (stereo not given) | 25.9µM | u | n | n | x | x
CCN(CC)CCNC(=O)CCc1c(C)nc2c(c(C)nn2-c2ccc(C)cc2)c1C | 20.6µM | 13µM | u | n | u | 18.4µM
C=CCNc1nc(NCc2ccc(NC(C)=O)cc2)c2sc(-c3ccccc3)cc2n1 | 8.2µM | 9.2µM | u | u | n | 18.4µM
CC(C)n1nnnc1C1c2ccccc2C(=O)N1Cc1ccco1 (stereo not given) | n | n | n | n | n | n
CCOc1ccc(-c2nc(CSCC(=O)NC3CCN(Cc4ccccc4)CC3)c(C)o2)cc1 | 23µM | u | n | u | u | n
Clc1ccc2c(c1)C(C1=NCCN1)c1ccccc1CS2 (stereo not given) | 6.5µM | 5.8µM | 0.92µM | 10µM | 1.5µM | 1.2µM
CC1(C(=O)NC2CCCC2)CCC(=O)N1CCc1c[nH]c2ccccc12 (stereo not given) | n | n | n | n | n | n
O=C(CN1C(=O)NC2(CCCC2)C1=O)Nc1nc2c(F)cc(F)cc2s1 | n | n | n | n | n | n
C=CC[C@H](CC(=O)N[C@H](CO)Cc1ccccc1)C(=O)N[C@H](COC(=O)[C@@H](CC=C)Cc1ccc(F)cc1)Cc1c[nH]c2ccccc12 | n | n | n | n | n | n
COc1ccc(C2C(C#N)=C(N)Oc3cc(C)n(Cc4ccncc4)c(=O)c32)cc1 (stereo not given) | 4.6µM | 2.1µM | n | u | n | n
Cc1ccc(CCNC(=O)c2ccc(CSCc3ccccc3C)o2)cc1 | u | 16.4µM | x | x | x | x
COc1cccc(CC2(CO)CCN(CC3=CC[C@H]4C[C@@H]3C4(C)C)CC2)c1 | u | u | n | n | n | n
O=C(NCCN1CCCOC1=O)C(=O)NCCN1CCCOC1=O | n | n | n | n | n | n
SMILES | TDP1 cell CPT | TDP1 cell noCPT | KB-3-1 tox | KB-V1 cytotox | HT1080 IDH1KD tx | HT1080NT lethal
COc1ccc(OCCOc2ccc(S(=O)(=O)N3CCCC3)cc2C(N)=O)cc1 | u | u | n | n | n | n
CCc1sc(N2C(=O)C3C4CCC(C4=C(C)C)C3C2=O)nc1-c1ccccc1 (stereo not given) | n | n | n | 12µM | n | n
COc1ccc(-c2cc(C3CCN(CC(O)C(F)(F)F)CC3)[nH]n2)cc1 (stereo not given) | u | u | n | n | n | n
O=C(c1ccccc1)N1CCc2cc(CNS(=O)(=O)c3ccccc3Cl)ccc21 | 1.3µM | 0.92µM | x | x | x | x
COC(=O)/C=c1/s/c(=C(/C#N)C(=O)N2CCCCC2)n(-c2ccccc2)c1=O | n | u | n | n | n | n
CN(C)S(=O)(=O)c1cccc(NC(=S)N/N=C/c2cc(Br)ccc2O)c1 | 2.6µM | 3.7µM | u | u | u | u
Cc1ccc(NC(=O)C(=O)NCC(c2cccnc2)N2CCN(c3ccccc3F)CC2)cc1Cl (stereo not given) | 20.6µM | 23.1µM | n | n | x | x
CC(=O)c1ccc(NC(=O)Nc2ncn(Cc3cccc(C)c3)n2)cc1 | n | u | n | 16µM | n | n
Cc1sc2ncnc(NCc3ccco3)c2c1C | 10µM | 16µM | 6.5µM | 2.6µM | n | n
O=C(Nc1cccc(C(F)(F)F)c1)C1CCCN(S(=O)(=O)c2cccc3nsnc23)C1 (stereo not given) | 16µM | 21µM | n | n | x | x
O=C(/C=C/c1ccc(Cl)cc1)NC(=S)Nc1ccccc1C(=O)O | u | u | n | n | u | u
CCn1c2ccccc2c2cc(CN3CCN(C(=O)c4ccco4)CC3)ccc21 | u | 23.1µM | n | n | u | u
CCCC1NC(=O)c2cc3ccccc3cc2-n2c1nc1cc(F)ccc1c2=O (stereo not given) | u | 21µM | n | n | u | n
COC(=O)c1ccc2nc(-c3ccc(C)cc3)c(Cc3ccc(C)cc3)n2c1 | u | 16µM | n | n | n | n
CCc1sc(-c2cc3ccccc3oc2=O)nc1-c1ccc(C)cc1 | n | n | n | n | x | x
CCOC(=O)COc1cccc2c(=O)n(CC(=O)NCc3ccc(F)cc3)ccc12 | 0.581µM | 0.517µM | 0.581µM | 1.46µM | 1.03µM | 1.16µM
COc1cc(OC)c(/C=C/c2cc[n+](C)c3ccccc23)c(OC)c1 | 0.5µM | 0.45µM | u | n | x | x
Cc1ccc(NC(=O)CCS(=O)(=O)c2ccc3c(c2)NC(=O)C(C)S3)nc1 (stereo not given) | n | n | n | n | n | n
O=C(c1ccc(N2CCOCC2)c([N+](=O)[O-])c1)N1CCCCC1 | n | n | n | n | n | n
COC(=O)c1c(C)oc2ccc(N(C(=O)c3ccncc3)S(=O)(=O)c3ccc(C)cc3C)cc12 | 2.6µM | 4.1µM | u | u | u | 23µM
O=S(=O)(c1ccccc1F)N1CCN(CC(O)c2ccccc2)CC1 (stereo not given) | n | n | n | n | n | n
N#Cc1ccccc1NC(=O)C(=O)NCC(c1cccnc1)N1CCN(c2ccccc2)CC1 (stereo not given) | u | n | n | n | x | x
CCOC(=O)c1cnc2cc(C(F)(F)F)ccc2c1Nc1cc(C)ccc1OC | n | u | n | n | x | x
CCC(C)[C@H](NC(=O)N1CCn2c1nc1ccccc12)C(=O)NCCc1ccccc1 (stereo not given in full) | 20.6µM | u | u | n | n | n
Cc1c(Cl)cccc1Nc1nc(N)nc(CSC(=S)N2CCOCC2)n1 | n | n | n | u | n | n
